Sampled rows, rich in hits. Any-hit rate of the full collection: about 2.4%.
D2 PAM-1 = human D2 receptor positive allosteric modulation. 360,000 tested, 0.23% active. DiscoveRx D2 beta-arrestin cells, luminescence, 90 min; 100% = 57 uM dopamine signal. potentiation, % (test concentration not listed). P14416; in the data active = potentiation above about 50%; inconclusive = mostly about 30% to 49%
Target sequence (P14416 whole entry, looked up): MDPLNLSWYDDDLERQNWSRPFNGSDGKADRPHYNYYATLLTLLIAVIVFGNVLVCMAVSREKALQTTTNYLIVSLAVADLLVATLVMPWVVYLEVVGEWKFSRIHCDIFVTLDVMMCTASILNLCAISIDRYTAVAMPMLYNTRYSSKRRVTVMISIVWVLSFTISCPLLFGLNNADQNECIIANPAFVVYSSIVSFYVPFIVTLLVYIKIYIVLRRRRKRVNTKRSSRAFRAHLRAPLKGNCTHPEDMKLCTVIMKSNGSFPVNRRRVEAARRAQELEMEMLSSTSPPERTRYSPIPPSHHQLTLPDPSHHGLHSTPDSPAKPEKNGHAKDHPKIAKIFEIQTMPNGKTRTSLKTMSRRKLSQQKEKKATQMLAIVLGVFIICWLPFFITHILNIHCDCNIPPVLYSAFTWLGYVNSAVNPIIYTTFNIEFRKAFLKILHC
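PathHunter beta-arrestin assay in DiscoveRx D2 cells. Compounds were added with an EC20 of dopamine (50 nM final) for 90 min at 37 deg C. Luminescence was read 1 h after detection reagent, with 57 uM dopamine as the EC100 control.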
D2 antag = D2 dopamine receptor (human) antagonism. P14416. HEK293 TREx D2 cells, calcium flux, dopamine EC80. inhibition, % at 10 µM. 340,000 tested, 2% active. AID 485344; in the data active = inhibition above about 30%; inactive = below that, where a call was filed
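Cells plated overnight at 30 C with tetracycline; no-wash calcium dye, 30–90 min RT; 10 s baseline; compound pinned; 180 s read; EC80 dopamine added; another 180 s read.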
D2 ag-1 = activates the human D2 dopamine receptor | P14416 | DiscoveRx PathHunter D2 beta-arrestin, luminescence, 90 min; 100% = 57 uM dopamine signal | activation, % (no concentration beside the values) | 360,000 tested, 0.084% active | AID 624465; in the data active = activation above about 40%; inconclusive = between about 15% and that limit
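Agonist mode: compounds alone added to overnight-plated D2 PathHunter cells for 90 min at 37 C, with 57 uM final dopamine (EC100) defining full response. Beta-arrestin recruitment detected by chemiluminescent reagent, read after 1 h at ambient temperature.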
D2 ag-2 = agonists of human D2 dopamine receptor; P14416; HEK293 T-REx D2 cells, calcium flux agonist mode; activation, % at 2 µM; 340,000 tested, 0.53% active;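 active = activation over 3 SD above normal in the single-dose calcium agonist read, cut at about 30% in these data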
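Agonism is scored from calcium flux in a force-coupled, inducible HEK293 cell line expressing D2, read kinetically for 180 s after compound addition against dopamine controls.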
D2 PAM-2 = positive allosteric modulators of human D2 dopamine receptor; potentiation, % at 10 µM; 340,000 tested, 0.34% active; AID 485347; HEK293 T-REx D2, calcium flux, EC20 dopamine potentiation;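 active = potentiation over 3 SD above the plate norm, cut at about 30% in these data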
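Tetracycline-induced Hek293 Trex D2 cells, force-coupled to calcium, loaded with no-wash calcium dye. Compound added with 180 s kinetic read for agonism, then EC20 dopamine and a further 180 s read for potentiation.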
Of the large screens only hits and unclear results are named; the others gave an inactive call.

CN(C)C1(CNC(=O)Nc2ccc(Cl)c(Cl)c2)CCCCC1	D2 antag 54.3
CC(C)(C)NC(=O)C1CC2CCCCC2CN1 (stereo not given)	D2 antag 64.2
O=S1(=O)N(Cc2ccccc2)CCCN1Cc1cccc(Cl)c1	none (no result: D2 PAM-1, D2 antag, D2 ag-1)
O=C(NC(Oc1ccccc1)C(Cl)(Cl)Cl)c1ccccc1 (stereo not given)	none
Cc1cc(OCC(=O)N2CCN(CCc3ccncc3)CC2)ccc1Cl	none (no result: D2 PAM-1, D2 antag, D2 ag-1)
COc1ccc(CN2CCCC(C(=O)c3sccc3C)C2)cc1O (stereo not given)	D2 antag 41.0
C[C@H]1OC[C@@H](C[N+](C)(C)C)O1	D2 ag-2 40.4
O=C1N(c2nncs2)CCN1[N+](=O)[O-]	D2 PAM-1 68.8
Cc1ccsc1C(=O)C1CCCN(Cc2cccc(-n3cccn3)c2)C1 (stereo not given)	none
CCOc1ccc(CN(CCc2ccc3c(c2)OCO3)Cc2cc(OC)ccc2O)cc1	none (no result: D2 PAM-1, D2 antag, D2 ag-1)
CCn1ccnc1CN1CCCC(C(=O)c2ccc(SC)cc2)C1 (stereo not given)	none
CC(C)Cc1nc2cccnc2n1C1CCNCC1	none (no result: D2 PAM-1, D2 antag, D2 ag-1)
O=C(CCN1CC=C(c2ccccc2)CC1)NCc1ccccc1	none (no result: D2 antag, D2 ag-2, D2 PAM-2)
CCN1/C(=C\C=C\C2=[N+](CC)c3ccccc3C2(C)C)C(C)(C)c2ccccc21	D2 ag-2 50.3
CN(C)c1cccc(CN2CCN(c3ccccc3)CC2)c1	none (no result: D2 antag, D2 ag-2, D2 PAM-2)
C[C@]12CCC3C(CC[C@H]4C[C@@H](O)CC[C@]34C)[C@H]1CC[C@H]2O (stereo not given in full)	none (no result: D2 antag, D2 ag-2, D2 PAM-2)
CC1OC(C[N+](C)(C)C)CC1O (stereo not given)	none
CC(=O)c1ccc(OC(NC(=O)c2ccco2)C(Cl)(Cl)Cl)cc1 (stereo not given)	D2 PAM-2 32.0
CCC1(c2cccc(O)c2)CCCCN(C)C1 (stereo not given)	D2 antag 39.3
CSc1ccccc1C(=O)C1CCCN(Cc2ccn[nH]2)C1 (stereo not given)	D2 antag 48.4
COc1ccc(N2C(=O)NC(=O)/C(=C/c3ccc(N4CCOCC4)cc3)C2=O)cc1	none (no result: D2 PAM-1, D2 ag-1)
COc1ccc(-c2nc(CN3C(=O)CN=C(c4ccccc4)c4cc(Cl)ccc43)c(C)o2)cc1	none (no result: D2 PAM-1, D2 antag, D2 ag-1, D2 PAM-2)
Cc1sc2ncn(CC(=O)N3CCC4(CC3)OCCO4)c(=O)c2c1C	D2 PAM-2 30.0
COc1ccc(-c2nc(CN3C(=O)CN=C(c4ccccc4Cl)c4cc(Cl)ccc43)c(C)o2)cc1OC	none (no result: D2 PAM-1, D2 antag, D2 ag-1)
CSc1ccc(C(=O)C2CCCN(CCCn3cccn3)C2)cc1 (stereo not given)	D2 antag 35.9
Cc1ccsc1C(=O)C1CCCN(Cc2cccc(OCCO)c2)C1 (stereo not given)	D2 antag 51.9
Nc1ccc(N2CCN(Cc3ccccc3Cl)CC2)c(Cl)c1	none
COC(=O)C1=C(c2ccccc2OCc2ccccc2)C[C@@H]2CC[C@H]1N2C(=O)NCc1cccc(F)c1	none
Cc1cccc(N=C2c3cc([N+](=O)[O-])ccc3-c3c2cc([N+](=O)[O-])cc3[N+](=O)[O-])c1	D2 PAM-1 109.4 (no result: D2 antag, D2 ag-2, D2 PAM-2)
Cc1cccc(NC(=O)Cn2cc(C(=O)c3ccccc3)c3ccccc32)c1	none (no result: D2 PAM-1, D2 antag, D2 ag-1)
C=CCn1c(O)c(C(CC)=NC2CC2)c(=O)[nH]c1=O	D2 antag 39.3
COC(COC(N)=O)C1=C(N2CC2)C(=O)C(C)=C(N2CC2)C1=O (stereo not given)	D2 PAM-1 72.2, D2 ag-1 inconclusive (no result: D2 antag, D2 ag-2, D2 PAM-2)
CSc1ncc(CN2CCCC(C(=O)c3ccccc3SC)C2)cn1 (stereo not given)	none
Cc1cccc(-n2nc(C)c3c2NC(=O)CSC3c2ccccc2Cl)c1 (stereo not given)	none (no result: D2 PAM-1, D2 antag, D2 ag-1)
COC(=O)C1=C(c2ccc(F)cc2OCc2ccccc2)C[C@@H]2CC[C@H]1N2C(=O)NCc1ccccc1C(F)(F)F	none
Cc1ccc(C2CC3CCC(C2)N3Cc2ccccc2F)cc1 (stereo not given)	D2 antag 67.8
CCC(C)N1C(=O)NC(=O)C2(Cc3c(ccc4ccccc34)N(C)C2)C1=O (stereo not given)	D2 PAM-1 76.5
CC1CN(c2cc([N+](=O)[O-])ccc2Cl)CC(C)N1 (stereo not given)	D2 antag 68.7
Cc1cccc(-n2c(/C=C\c3cccc(Br)c3)nc3ccccc3c2=O)c1	none (no result: D2 PAM-1, D2 antag, D2 ag-1)
CCC1(C)OC(c2ccccc2)=C/C(=C/C=C2C(=O)NC(=O)NC2=O)O1 (stereo not given)	D2 antag 43.3
CN1CCN(c2cc([N+](=O)[O-])ccc2Cl)CC1	D2 antag 69.4
CN1C[C@H](CO)C=C2c3cccc4[nH]cc(c34)C[C@H]21	D2 ag-1 68.5
CC(/C=C(\C)Nc1ccccc1)=Nc1ccccc1	D2 PAM-2 36.8
Cc1cc(O)c(CN2CC=C(c3ccccc3)CC2)cc1C(C)C	D2 antag 74.6
CCCCC1(CN2CCCC2=O)C(=O)NC(=O)NC1=O	D2 antag 44.6
C=CCn1c(O)c(C(C)=NCCN2CCOCC2)c(=O)[nH]c1=O	D2 antag 39.5
C[N+](C)(C)CCOC(=O)CBr	none
COc1ccc(NC(=O)CCc2nc(C3=CCN(Cc4cccc(Cl)c4)CC3)no2)cc1OC	none (no result: D2 PAM-1, D2 antag, D2 ag-1)
CCCCCCN1CCN(c2ccccc2Cl)CC1	D2 antag 76.1
CC(=O)OCC[N+](C)(C)C	D2 ag-2 45.2
COc1ccc(-c2nn3c(=O)cc(CN4CCN(C(=O)COc5ccc(F)cc5)CC4)nc3s2)cc1	none (no result: D2 PAM-1, D2 antag, D2 ag-1)
O=c1cc(CN2CC=C(c3ccccc3)CC2)c2c(ccc3ccccc32)o1	none
Cc1ccccc1CN1C(=O)C(C)N=C(c2ccccc2)c2ccccc21 (stereo not given)	none (no result: D2 PAM-1, D2 antag, D2 ag-1)
Cc1ccc(CN2C3CCCC2CC(NC(=O)Nc2cccc(F)c2)C3)cc1 (stereo not given)	D2 antag 75.0
CC(C)OP(=O)(OC(C)C)C(O)c1ccc(Br)cc1 (stereo not given)	D2 PAM-1 103.7
C[C@@H]1CC[C@H]2[C@@H](C)C(=O)O[C@@H]3O[C@@]4(C)CC[C@@H]1[C@]32OO4	D2 PAM-1 64.0, D2 ag-1 inconclusive
Clc1cccc(N2CCNCC2)c1	D2 antag 35.0
NNCc1cccc(O)c1	none
CCN1C(=O)NC(=O)/C(=C/c2cc(C)n(-c3sc(C)c(C)c3C#N)c2C)C1=O	D2 PAM-2 44.2
CCOC(=O)CC1=C(C(=O)OCC)C2(C(=O)Nc3ccccc32)C(C#N)=C(N)O1 (stereo not given)	D2 PAM-1 75.2
Cc1ncc([N+](=O)[O-])n1CCOC(N)=O	D2 antag 38.2
COc1cc(/C=C/c2nc3ccccc3c(=O)n2-c2ccc(Br)c(C)c2)ccc1O	none (no result: D2 PAM-1, D2 antag, D2 ag-1, D2 PAM-2)
CCOc1ccc(NC(=O)Cn2cc(C(=O)c3ccccc3)c3ccccc32)cc1	none (no result: D2 PAM-1, D2 antag, D2 ag-1)
Cc1ccc(NC(=O)CN2C(=O)CN=C(c3ccccc3)c3ccccc32)c(C)c1	none (no result: D2 PAM-1, D2 antag, D2 ag-1)
Cc1ccccc1-c1nc(CN2C(=O)CN=C(c3ccccc3)c3ccccc32)c(C)o1	none (no result: D2 PAM-1, D2 antag, D2 ag-1)

Source: PubChem
